In all, about 69,000 compounds went through this assay and about 8,600 (12%) showed an effect of 50% or more. Shown is part of a subset that was picked to be rich in strong results.

The assay deals with Plasmodium berghei. Description: Screen against P. berghei liver stage (PbLuc), transformed with Luciferase, at 10uM. The class given is functional, HepG2. The note with it: tested at 10 uM.
As for `Cc1cc(N2CCCN(c3ccnc(C)c3)CC2)ccn1`, the INHIBITION was 11.9%. Then `COc1cc(C)nc(N2CCN(C(=O)CN(C)C3CC3)CC2)n1`, with -3.18%; and `CNC(=O)c1cccc(C2CNCCN2C(=O)c2ccn(C)n2)c1` (stereo unspecified), with 33.7%. In the case of `CC1CCN(c2nc(O)cc(C3CC(=O)N(C4CCCCC4)C3)n2)CC1` (stereo unspecified) it was 11.475%.

For `CC(NCC1(N(C)C)CCOCC1)c1ccc(SC(F)F)cc1` (stereo unspecified), the INHIBITION amounted to 40.5%. Then `CN(C)CCn1c2c(ccc1=O)CC(NCc1cccnc1)CC2` (stereo unspecified), with 34.9%; and `N#Cc1cnc(N2CCC3(CC2)OCCO3)nc1N`, with 1.61%; and `COc1ccc2c(c1)CC(NCc1cccc(OCC(N)=O)c1)CC2` (stereo unspecified), with 43.4%. For the molecule `O=C(NCc1nnc2n1CCCC2)N1CCc2sccc2C1`, the INHIBITION was 5.7%.

In the case of `O=S1(=O)NCC2(CCCN(Cc3cccnc3)C2)Oc2ncccc21` (stereo unspecified), the INHIBITION is given as 40.8%.

For `Cc1nnsc1CN1C[C@H]2CC[C@@H](C1)N(Cc1ccccc1)C2`, the INHIBITION was 60%. On to `Cn1ncc2c(N[C@@H]3C[C@H]4CC[C@@H]3C4)nc(-c3ccncc3)nc21`, for which the INHIBITION is 35.1%.

As to `CCc1nc(C2CCCN2C(=O)c2cc3c(s2)CCC3)no1` (stereo unspecified), the INHIBITION is 7.08%. In the case of `O=S(=O)(c1cccnc1)N1CCN(CC(O)c2ccccc2)CC1` (stereo unspecified) it was 83.4%; in that of `CN1C[C@@H]2CN(Cc3ccsc3)CCC[C@]2(C(=O)O)C1`, -64.1%; in that of `COC[C@@]12CC[C@@H](N3CCOCC3)C[C@H]1CCN(c1ccc(Cl)cn1)C2`, 16.7%.

Consider `O=C(O)c1cc2c(nc1-c1ccsc1)CCN(C1CCOC1)CC2` (stereo unspecified), for which the INHIBITION was 11.3%. Then `Cc1nc(C)n(CC2CCCN(Cc3nc(C4CC4)no3)C2)n1` (stereo unspecified), with 60.6%; and `CC(C)c1noc(CS(=O)(=O)Cc2nc(C(C)C)no2)n1`, with 34.2%; and `c1csc(CN2CCc3nnc(COc4cncnc4)n3CC2)c1`, with 20.5%. In the case of `CC(NC(=O)NCCCN1CCc2ccccc2C1)c1nncn1C` (stereo unspecified) it was -120%; in that of `Cc1ccc(N2CCN(c3ccccc3C)CC2C)nn1` (stereo unspecified), 59.9%.

Turning to `CC(C)c1ccc(OCC(=O)N2CCOCC2c2ncon2)cc1` (stereo unspecified), the INHIBITION came to -50.8%. In the case of `C1CCCN(C2CCCN(Cc3noc(C4CC4)n3)C2)CC1` (stereo unspecified) it was -79.7%. In the case of `CCOc1ccccc1C(=O)NC(CC(=O)O)c1cccs1` (stereo unspecified), the INHIBITION is recorded as 13.3%. `Cc1cc(-c2nn(C)c(Cl)c2CN2CCCCC(N)C2)no1` (stereo unspecified): the INHIBITION is reported as 48.5%. In the case of `CCc1nc(C)c(CN2CCOC(Cc3cccc4ccccc34)C2)[nH]1` (stereo unspecified) it was 18.6%; in that of `CC(Oc1cc(Cl)cc(Cl)c1)C(=O)NCCS(N)(=O)=O` (stereo unspecified), 34.7%; in that of `CCOC(=O)C1CCN(C(=O)c2cc(Br)ccc2-n2cnnn2)CC1`, 17.6%. In the case of `Cc1nc(C)n(CC2CN(Cc3cccc(OC(C)C)c3)CCO2)n1` (stereo unspecified) it was 45.7%; in that of `Cc1nccn1CCC1CCNCC1`, 39.6%.

In the case of `Cn1nc(CO)c2c1CCN(c1ncnc3c1CCNCC3)C2`, the INHIBITION was 26.8%. On to `Cc1cc(OC(F)F)c(C(=O)N2CC[C@H](O)C2)s1`, for which the INHIBITION is on record as 3.58%. Then `COc1ccc2c(c1)CC(NCc1cccc(CO)c1)CC2` (stereo unspecified), with 47.1%. For the molecule `COc1ccc(CN2CCO[C@@H]3C[C@@H](C(=O)NC(C)C)C[C@H]32)cc1`, the INHIBITION is reported as 26.5%. Consider `O=C(c1ccc(CNC2CCSC2)cc1)N1CCCC1` (stereo unspecified), for which the INHIBITION is given as -4.12%. Then `Cc1cccnc1NC(=O)c1ccc(-n2ncc(C#N)c2N)cc1`, with 25.6%; and `CN1CCN(CC2CC2)C(=O)c2cnc(N3CCCCC3)nc21`, with 7.64%; and `O=C(c1ccco1)N(CC(F)(F)F)C1CCCOC1` (stereo unspecified), with 9.16%.

For the molecule `CCc1cc(O)nc(C2CCCN2C(=O)c2cc(CC)on2)n1` (stereo unspecified), the INHIBITION was 51.5%. On to `O=C(Nc1nccs1)c1csc(NC2CCCC2)n1`, for which the INHIBITION was 80.9%.

Turning to `CN(C)C(=O)N1Cc2nnn(CC3CC3)c2C(COCC2CC2)C1` (stereo unspecified), the INHIBITION amounted to -0.284%.

In the case of `CC(C)c1cc(C(=O)NCCCN(C)C)nc(N2CCCC2)n1`, the INHIBITION came out at 52.4%. Regarding `COc1c(C(=O)NCC(C)C)nnn1Cc1ccccc1`, the INHIBITION was 53.2%. Then `CC(=O)N1CCN(c2cnnc(N3CCCC3)c2)CC1`, with 31.9%; and `N[C@@H]1CCC[C@@H](Oc2ccc(F)cc2Oc2cccc(F)c2)[C@@H]1O`, with 23.2%. With `CN(C)c1nccc(NCc2cc(-c3cccs3)n[nH]2)n1`, the INHIBITION amounted to 18.9%. In the case of `CCOCC1COCCC12CCN(C(=O)CCOC)CC2` (stereo unspecified) it was 8.67%; in that of `CO[C@@H]1CCN(Cc2ccoc2)C[C@@H]1Cc1ccccc1`, 51.4%; in that of `CCN(CC)C(=O)CN1CCCC(c2nc(C)c3c(n2)N(C)CCC3)C1` (stereo unspecified), 36%. In the case of `c1ccc(C2=NOC3(CCN(Cc4c[nH]c5ccccc45)CC3)C2)cc1` it was 63.1%; in that of `O=C(Nc1ccccc1)c1ccc2c(c1)C1(CCCCC1)CN2`, 90.1%; in that of `CCn1nc(CC(C)C)cc1C(=O)N1C[C@H](O)[C@@H](N2CCCCC2)C1`, 29.7%.

Turning to `Cc1ccccc1-n1c(O)cc(C)c(C#N)c1=O`, the INHIBITION was 3.84%. In the case of `CC(NC(=O)c1cccs1)C(=O)NCc1cccnc1N1CCCCC1` (stereo unspecified) it was 2.26%; in that of `O=C(Nc1ccccc1)C1=NOC2(CCCNC2)C1` (stereo unspecified), -4.02%; in that of `CC(C)Nc1ccc2nc(C3CCN(C(C)C)CC3)nn2c1`, -7.35%.

On to `O=C(Cc1ccccn1)N1CCC2(CC1)CN(c1ccccn1)CCO2`, for which the INHIBITION is on record as 21.7%. Then `Cc1nsc(N2CCCN(C(=O)NCc3cc(C)on3)CC2)n1`, with 45%; and `Cn1ncnc1CNc1ccc2c(c1)N(C(=O)OC(C)(C)C)CCC2`, with 52.4%; and `O=C(O)c1ccccc1-c1ccc(CN2CCCC(O)C2)cc1` (stereo unspecified), with 48.6%. Take `CC(C)OCCSCCn1nc2ccccn2c1=O`: the INHIBITION came out at 1.41%.

As for `CC(C)n1cc(N2CC(C(=O)N3CCC(C(N)=O)CC3)CC2=O)cn1` (stereo unspecified), the INHIBITION was -23.5%.

Consider `Cc1nc(CO[C@H]2CN(C(=O)c3cnoc3C)[C@@H]3COC[C@H]23)cs1`, for which the INHIBITION turned out to be 24.9%. In the case of `O=C(Nc1ccc(-c2csnn2)cc1)N1CC[C@H](O)C1` it was -73.4%; in that of `O=C(CC1CC1)N1CCn2cc(Cn3cccn3)nc2C1`, 42.7%. In the case of `Cc1nc(COC[C@H]2CC[C@H]3[C@H](CCN3c3ncccn3)O2)cs1` it was 42.7%; in that of `CC(C)=CCN1CCC(c2nnc(CN3CCN(C)CC3)n2C)CC1`, 25.4%. As to `CN(C)CC(C)(C)Cn1cnc(-c2ccccc2)c1-c1cccc(O)c1`, the INHIBITION was determined as -39.3%. In the case of `CC(NC(=O)NC1CCN(Cc2ccccn2)CC1)c1ccco1` (stereo unspecified) it was 36.8%; in that of `CC(C)(C)c1nnc(CN(Cc2cccs2)CC2CCCO2)o1` (stereo unspecified), 44%. In the case of `c1ccc(CN2CCCC2)c(CNc2cncc3nnnn23)c1`, the INHIBITION is listed as -14.3%. For the molecule `CCCOc1c(Cl)cc(C(=O)N2CCOC23CCN(C)CC3)cc1Cl`, the INHIBITION was 55.4%. In the case of `O=C(c1ccsc1)N1CCO[C@@H]2CN(Cc3cccs3)C[C@@H]2C1` it was -2.46%; in that of `CNc1nc2cn(C3CC(C)(C)NC(C)(C)C3)c(=O)c-2c[nH]1`, 25.1%; in that of `CC(C)CCN1C[C@@H]2C[C@H](C(=O)Nc3cccnc3)[C@H](C1)O2`, 41.6%. Then `CN(C)[C@@H]1CCN(c2ncc(F)cn2)[C@H]1Cc1cccnc1`, with 9.72%; and `Cc1cccc(C(=O)N2C[C@@H]3OCCN(c4ncccn4)[C@@H]3C2)n1`, with 16.6%. For the molecule `Cc1noc(C)c1CNC(=O)Nc1ccc(N2CCSCC2)cc1`, the INHIBITION is reported as 7.93%. In the case of `CC(C)(C)c1ccc(-n2ncc3c2CCCC3N)cc1` (stereo unspecified) it was 22.6%; in that of `CC(NC(=O)NCCCn1cncn1)c1ccc2c(c1)OCCO2` (stereo unspecified), 21.8%; in that of `Cc1ccc(CN2CCOC3(CCCN(C(=O)c4ccco4)C3)C2)s1` (stereo unspecified), 28.5%. Take `Cc1nc(C2CCCN2CC(=O)NCCOc2ccc(F)cc2)no1` (stereo unspecified): the INHIBITION worked out at 55.15%.

For the molecule `Cn1cccc1CN1CCC2(CC1)CCN(C(=O)c1cnccn1)CC2`, the INHIBITION is 39.5%. In the case of `Cc1noc(C)c1-c1n[nH]c2c1CN(S(=O)(=O)c1ccsc1)CC2` it was 39.4%; in that of `Cc1nn(CC(=O)NCc2cc3n(n2)CCCN(CC(C)C)C3)cc1Cl`, 58.7%; in that of `COCc1ccc(C(=O)N2CCC(c3cc4nccnc4[nH]3)CC2)cc1`, 66.5%. Then `CCCS(=O)(=O)N1CCC2(CC1)CN(C(=O)N(C)C)c1ccccc12`, with 10.7%; and `NC(=O)c1ccc(N2CCCCC2)c(NC(=O)c2cncc(Br)c2)c1`, with 46.8%; and `CCCOCC(=O)N1CCc2c(cccc2S(=O)(=O)N2CCOCC2)C1`, with 26.7%. As to `c1cncc(N2CC[C@@H]3CN(CC4CC4)C[C@@H]3C2)c1`, the INHIBITION came out at 57.4%. In the case of `O=C(NCCCNc1ccc(C(F)(F)F)cn1)c1ccc(F)cc1Br` it was 82.6%; in that of `CN(C)CC(=O)N1CCC2(CC1)CN(c1ncccn1)CCO2`, 83.5%. For the molecule `CCOCc1nn(C)c2c1CN(Cc1cccs1)CC2`, the INHIBITION is reported as 32.1%.

For the molecule `COc1ncc(NS(=O)(=O)c2cccc(C)c2)c(OC)n1`, the INHIBITION is 34.6%. In the case of `O=C(CCc1nc2cccnc2[nH]1)NCc1ccncc1` it was -0.532%; in that of `COc1cccc(OC2CN(C(=O)Cn3nc4ccccc4n3)C2)c1`, 28.7%; in that of `COc1cccc(CN2CCC3(CC2)CCN(c2ncc(F)cn2)C3)c1`, 40.8%. In the case of `Cn1ccnc1CN1CCCN(C(=O)c2ccc(Cl)o2)CC1` it was 29.1%; in that of `NCC1CCC(C(NC(=O)c2cccc(F)c2)c2ccccn2)CC1` (stereo unspecified), 14.4%; in that of `Cc1n[nH]cc1CNC1CCN(c2ccc(F)cc2)CC1`, 49.9%.

For `CC(C)(C)c1nccc(N2CCCCC2CCNS(C)(=O)=O)n1` (stereo unspecified), the INHIBITION was -1.79%. Then `CC(=O)N1CCCC(c2ccc(CO)c(-c3c(C)noc3C)n2)C1` (stereo unspecified), with 18.4%; and `CN1CCO[C@@H]2CN(S(=O)(=O)c3ccccc3)CC[C@@H]2C1`, with 4.02%.

`CCCc1nc2c(c(C)c(C)n2Cc2cccnc2)c(N)c1CC`: the INHIBITION is listed as 75.2%. In the case of `Cc1cnn(CC2CCCN2C(=O)c2ccccc2-n2cnnn2)c1` (stereo unspecified) it was -33.9%.

(Values after ChEMBL document CHEMBL4513216, “Probing the Open Global Health Chemical Diversity Library for Multistage-Active Starting Points for Next-Generation Antimalarials” (ACS Infect Dis, 2020).)
